Laboratory results reported in PubChem BioAssay (Tox21).
Inconclusive results are not listed. Calls of active or inactive are those of the source. Unless noted, the call rests on the fitted dose curve.

Key:
[1] = Nuclear factor erythroid 2-related factor 2/antioxidant responsive element (Nrf2/ARE) small molecule agonists: qHTS cell viability counter screen in human keratinocytes (AID 1919968; active means well fitted curve in the direction sought with a large enough effect in the repeat runs; an effect the other way counts as inactive or inconclusive; further: nearly all actives have a fitted effect of over 55% in size); details: KeratinoSens HaCaT ARE cells viability, CellTiter-Fluor, 24 h; series mostly up to 92.4 µM
In short: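 Stably transfected HaCaT (KeratinoSens), 1,500/well. Test agents in DMSO were applied for 23 h, 37 C/5% CO2. CellTiter-Fluor was incubated 1 h before the fluorescence read.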

[2] = Nuclear factor erythroid 2-related factor 2/antioxidant responsive element (Nrf2/ARE) small molecule agonists: luciferase reporter gene qHTS assay in human keratinocytes (AID 1919969); details: KeratinoSens HaCaT ARE-luciferase, luminescence, 24 h; series mostly up to 92.4 µM; further: nearly all actives have a fitted effect of over 35% in size
[3] = target: Gonadotropin-releasing hormone receptor (Homo sapiens) (UniProt P30968); test: Human gonadotropin-releasing hormone receptor (GnRHR) small molecule agonists, calcium flux assay in GnRHR-HEK293 cells (AID 1920063); details: calcium flux fluorescence, agonist mode; series mostly up to 57.6 µM; further: nearly all actives have a fitted effect of over 35% in size
Gonadotropin-releasing hormone receptor (Homo sapiens), sequence (P30968 whole entry, looked up): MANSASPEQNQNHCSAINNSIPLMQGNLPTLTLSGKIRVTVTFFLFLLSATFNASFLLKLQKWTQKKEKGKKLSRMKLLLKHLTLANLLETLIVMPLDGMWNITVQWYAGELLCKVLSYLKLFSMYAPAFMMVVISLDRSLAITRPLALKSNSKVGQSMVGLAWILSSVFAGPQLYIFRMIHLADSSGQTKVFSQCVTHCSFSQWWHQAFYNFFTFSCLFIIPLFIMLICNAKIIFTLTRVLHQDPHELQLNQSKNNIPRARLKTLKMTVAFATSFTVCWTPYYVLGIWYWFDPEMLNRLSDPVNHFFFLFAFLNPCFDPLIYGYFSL
In short: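 Stable human GnRHR HEK293 line. 18 h plating, then calcium dye for 1 h at 37 C. Agonist-mode compound addition from DMSO stocks; fluorescence monitored 3 min.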

[4] = target: KiSS-1 receptor (Homo sapiens) (UniProt Q969F8); test: Human kisspeptin (KISS1R) small molecule agonists, calcium flux assay in KISS1R-HEK293 cells (AID 1920064; active means well fitted curve in the direction sought with a large enough effect in the repeat runs; an effect the other way counts as inactive or inconclusive); details: KISS1R-HEK293, calcium flux fluorescence, agonist; series mostly up to 76.8 µM
KiSS-1 receptor (Homo sapiens), sequence (Q969F8 whole entry, looked up): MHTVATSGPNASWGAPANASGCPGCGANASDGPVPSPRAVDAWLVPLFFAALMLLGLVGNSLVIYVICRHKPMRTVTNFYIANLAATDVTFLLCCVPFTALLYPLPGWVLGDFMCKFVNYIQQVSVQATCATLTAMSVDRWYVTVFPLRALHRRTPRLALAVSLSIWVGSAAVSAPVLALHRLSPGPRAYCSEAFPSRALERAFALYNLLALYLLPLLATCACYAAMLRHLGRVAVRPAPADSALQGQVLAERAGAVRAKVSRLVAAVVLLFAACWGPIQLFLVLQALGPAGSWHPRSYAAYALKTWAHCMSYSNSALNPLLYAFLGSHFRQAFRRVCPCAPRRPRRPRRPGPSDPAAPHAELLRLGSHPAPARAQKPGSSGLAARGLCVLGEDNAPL
In short: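 After overnight (18 h) culture at 37 C/5% CO2, human KISS1R-HEK293 cells received calcium dye for 1 h, then test compound; emission at 540 nm (excitation 480 nm) was tracked for 3 min.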

[5] = G protein-coupled receptor (GPCR) small molecule agonists, calcium flux assay: HEK293 wild type cell line counter screen (AID 1920065); details: HEK293 WT calcium flux, fluorescence, agonist mode; series mostly up to 57.6 µM
In short: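 Following 18 h incubation at 37 C/5% CO2, plates got calcium dye for 1 h; compounds, ATP or DMSO were then pinned in and fluorescence followed kinetically (480/540 nm).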

[6] = p53 small molecule agonists, cell-based qHTS assay with human liver microsomes (AID 1963577); details: HCT-116 p53RE-bla with human liver microsomes, ratio, 16 h; series mostly up to 66 µM;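 further: p53 response element beta-lactamase reporter cells with liver microsomes plus NADPH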
In short: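 Reporter activation was measured by LiveBLAzer fluorescence intensity in p53RE-bla cells, which had been exposed to compounds for 16 h at 37 C alongside 0.5 mg/mL human liver microsomes and 0.5 mg/mL NADPH (final concentrations).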

[7] = p53 small molecule agonists, cell-based qHTS assay with rat liver microsomes (AID 1963578); details: HCT-116 p53RE-bla, beta-lactamase ratio, 16 h; series mostly up to 66 µM
In short: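 Compound in DMSO added to p53RE-bla cells 5 h post-plating; rat microsomes/NADPH 0.5 mg/mL final; 16 h, 37 C; LiveBLAzer 2 h RT.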

[8] = p53 small molecule agonists, cell-based qHTS assay with human liver microsomes: qHTS cell viability counter screen (AID 1963579); details: p53RE-bla HCT-116 viability, ATP luminescence, 16 h, HLM; series mostly up to 66 µM; further: nearly all actives have a fitted effect of over 45% in size
In short: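 HLM-supplemented (0.5 mg/mL final) and NADPH-supplemented (0.5 mg/mL final) p53RE-bla cultures, 4,000 cells per well, were dosed with compounds in DMSO for 16 h at 37 C; luminescent ATP detection (CellTiter-Glo, 30 min, room temperature) quantified surviving cells.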

[9] = p53 small molecule agonists, cell-based qHTS assay with rat liver microsomes: qHTS cell viability counter screen (AID 1963580); details: p53RE-bla HCT-116 + rat microsomes, ATP viability, 16 h; series mostly up to 66 µM; further: nearly all actives have a fitted effect of over 45% in size
In short: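 Cytotoxicity counter screen: intracellular ATP measured by CellTiter-Glo luminescence in the same wells as the beta-lactamase reporter read, on HCT-116 p53RE-bla cells exposed 16 h at 37 C to compounds with rat liver microsomes and NADPH, each 0.5 mg/mL final.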

[10] = p53 small molecule agonists, cell-based qHTS assay: qHTS cell viability counter screen (AID 1963581); details: p53RE-bla HCT-116 viability, ATP luminescence, 16 h; series mostly up to 66 µM; further: nearly all actives have a fitted effect of over 45% in size
In short: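 qHTS counter screen: 16 h compound exposure at 37 C of p53RE-bla HCT-116 cells (4,000 per well, seeded 5 h prior), cell viability by ATP luminescence.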

[11] = p53 small molecule agonists, cell-based qHTS assay (AID 1963582; active means well fitted activation curve with a large enough effect in the signal ratio in the repeat runs, not every such curve was filed as active; the % refers to the signal ratio); details: HCT-116 p53RE-bla reporter, beta-lactamase FRET ratio, 16 h; series mostly up to 66 µM
In short: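 Measured: fluorescence from cleaved LiveBLAzer substrate. System: p53RE-bla cells, 16 h compound treatment at 37 C, 2 h substrate step at room temperature.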

[12] = target: 5-hydroxytryptamine receptor 2A (Homo sapiens) (UniProt P28223); test: 5-hydroxytryptamine receptor 2A (HTR2A) small molecule antagonists, cell-based qHTS assay (AID 1963586); details: HTR2A-CHO cells, DOI-induced calcium flux, fluorescence; series mostly up to 61.5 µM; further: nearly all actives have a fitted effect of over 45% in size; further: potency means the concentration at half of the fitted maximal effect
5-hydroxytryptamine receptor 2A (Homo sapiens), sequence (P28223 whole entry, looked up): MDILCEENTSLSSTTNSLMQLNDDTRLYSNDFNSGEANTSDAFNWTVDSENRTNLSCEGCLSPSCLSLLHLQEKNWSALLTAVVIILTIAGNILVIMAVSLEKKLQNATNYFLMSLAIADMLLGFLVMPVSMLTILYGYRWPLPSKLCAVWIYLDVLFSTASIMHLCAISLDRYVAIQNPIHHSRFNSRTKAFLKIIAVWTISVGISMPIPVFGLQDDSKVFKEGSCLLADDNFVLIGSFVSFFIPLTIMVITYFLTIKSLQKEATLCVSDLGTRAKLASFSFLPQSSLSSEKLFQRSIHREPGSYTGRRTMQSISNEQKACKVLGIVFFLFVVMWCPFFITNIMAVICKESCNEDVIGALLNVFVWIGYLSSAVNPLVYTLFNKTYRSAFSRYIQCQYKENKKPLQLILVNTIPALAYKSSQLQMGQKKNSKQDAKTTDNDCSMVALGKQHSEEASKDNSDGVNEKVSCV
In short: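 CHO cells stably expressing human HTR2A were plated for 18 h at 37 C, then loaded with calcium dye for 1 h. Compounds were preincubated 5 min at room temperature before DOI (4 nM solution) was added. Kinetic fluorescence was read for 3 min.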

[13] = target: 5-hydroxytryptamine receptor 2A (Homo sapiens) (UniProt P28223); test: 5-hydroxytryptamine receptor 2A (HTR2A) small molecule agonists, cell-based qHTS assay (AID 1963587); details: HTR2A-CHO cells, calcium flux fluorescence, agonist mode; series mostly up to 76.8 µM; further: nearly all actives have a fitted effect of over 30% in size
In short: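 CHO cells stably expressing human HTR2A, plated 18 h, loaded with calcium dye 1 h at 37 C. Agonist mode: compounds added and intracellular calcium fluorescence recorded kinetically for 2 min at 1 sec intervals.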

[14] = target: Muscarinic acetylcholine receptor M1 (Homo sapiens) (UniProt P11229); test: Cholinergic receptor muscarinic 1 (CHRM1) small molecule antagonists, cell-based qHTS assay (AID 1963588); details: CHRM1-CHO antagonist mode, calcium flux fluorescence; series mostly up to 61.5 µM; further: nearly all actives have a fitted effect of over 40% in size; further: potency means the concentration at half of the fitted maximal effect
Muscarinic acetylcholine receptor M1 (Homo sapiens), sequence (P11229 whole entry, looked up): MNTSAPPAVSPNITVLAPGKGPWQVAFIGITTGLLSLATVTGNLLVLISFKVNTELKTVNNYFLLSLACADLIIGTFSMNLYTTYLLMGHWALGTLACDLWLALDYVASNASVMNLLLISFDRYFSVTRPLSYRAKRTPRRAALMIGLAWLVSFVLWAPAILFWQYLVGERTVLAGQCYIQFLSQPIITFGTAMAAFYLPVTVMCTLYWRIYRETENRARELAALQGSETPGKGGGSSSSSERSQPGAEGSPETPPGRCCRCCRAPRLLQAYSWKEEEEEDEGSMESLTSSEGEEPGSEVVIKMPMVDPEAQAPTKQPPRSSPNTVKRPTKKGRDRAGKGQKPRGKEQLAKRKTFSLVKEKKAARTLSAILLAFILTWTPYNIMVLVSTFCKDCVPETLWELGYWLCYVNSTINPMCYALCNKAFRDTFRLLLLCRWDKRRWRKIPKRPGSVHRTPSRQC
In short: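 Compounds were tested at 15 concentrations in three independent runs. Dye-loaded CHRM1-CHO cells were exposed 5 min at room temperature before stimulation by acetylcholine added at 50nM. Intracellular calcium was read kinetically on FDSS for 3 min.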

[15] = target: Muscarinic acetylcholine receptor M1 (Homo sapiens) (UniProt P11229); test: Cholinergic receptor muscarinic 1 (CHRM1) small molecule agonists, cell-based qHTS assay (AID 1963589); details: CHRM1-CHO cells, agonist mode, calcium flux fluorescence; series mostly up to 76.8 µM; further: nearly all actives have a fitted effect of over 35% in size
In short: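 Kinetic fluorescence (1 s intervals) of calcium-sensitive dye in human M1 CHO cells after compound addition; cells pre-incubated 18 h at 37 C/5% CO2 and dye-loaded 1 h.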

[16] = cAMP Responsive Elements (CRE) small molecule agonists, cell-based qHTS assay (AID 1963590); details: CRE-bla HEK293T, beta-lactamase FRET ratio, 3 h; series mostly up to 92.4 µM
In short: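 Test agents in DMSO were incubated 3 h at 37 C/5% CO2 with CRE-bla HEK 293T cells seeded 18 h earlier; LiveBLAzer B/G FRET substrate was added and read after 2 h at room temperature.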

[17] = cAMP Responsive Elements (CRE) small molecule antagonists, cell-based qHTS assay (AID 1963591; active means well fitted inhibition curve with a large enough effect in the signal ratio in the repeat runs, not every such curve was filed as active; the % refers to the signal ratio); details: CRE-bla HEK293T, beta-lactamase FRET ratio; series mostly up to 92.4 µM
In short: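 Reporter line CRE-bla HEK 293T in dialyzed-FBS DMEM; cells preincubated 18 h, treated 3 h with compound plus NKH477 (0.25 uM final); LiveBLAzer FRET, 2 h RT.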

[18] = target: Beta-2 adrenergic receptor (Homo sapiens) (UniProt P07550); test: Adrenergic beta2 receptor (ADRB2) small molecule antagonists, cell-based qHTS assay (AID 1963592); details: CHO-ADRB2 cells, isoproterenol-stimulated cAMP HTRF ratio, 0.5 h; series mostly up to 92.4 µM; further: nearly all actives have a fitted effect of over 50% in size
Beta-2 adrenergic receptor (Homo sapiens), sequence (P07550 whole entry, looked up): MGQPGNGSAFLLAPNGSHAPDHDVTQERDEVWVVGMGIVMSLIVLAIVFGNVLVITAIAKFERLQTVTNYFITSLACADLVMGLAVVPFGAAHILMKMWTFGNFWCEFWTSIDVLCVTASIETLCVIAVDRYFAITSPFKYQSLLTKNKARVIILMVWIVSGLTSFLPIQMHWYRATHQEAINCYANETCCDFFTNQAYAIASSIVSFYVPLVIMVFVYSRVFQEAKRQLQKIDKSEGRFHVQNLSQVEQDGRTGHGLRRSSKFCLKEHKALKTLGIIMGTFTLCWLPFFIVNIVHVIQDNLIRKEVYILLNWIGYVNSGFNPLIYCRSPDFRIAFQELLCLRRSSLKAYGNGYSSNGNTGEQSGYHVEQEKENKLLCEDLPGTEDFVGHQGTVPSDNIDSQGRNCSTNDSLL
In short: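 Assay format: CHO-ADRB2 cells, 18-20hr seeding at 37C/5% CO2, then compound plus 1nM isoproterenol agonist mix for 0.5hr RT. Homogeneous time-resolved fluorescence cAMP detection after 1hr, expressed as 665/615 nm ratio.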

[19] = target: D(2) dopamine receptor (Homo sapiens) (UniProt P14416); test: Dopamine D2 receptor (DRD2) small molecule agonists, cell-based qHTS assay (AID 1963594); details: HEK293-DRD2 cAMP HTRF, agonist mode, 30 min; series mostly up to 92.4 µM; further: nearly all actives have a fitted effect of over 35% in size
D(2) dopamine receptor (Homo sapiens), sequence (P14416 whole entry, looked up): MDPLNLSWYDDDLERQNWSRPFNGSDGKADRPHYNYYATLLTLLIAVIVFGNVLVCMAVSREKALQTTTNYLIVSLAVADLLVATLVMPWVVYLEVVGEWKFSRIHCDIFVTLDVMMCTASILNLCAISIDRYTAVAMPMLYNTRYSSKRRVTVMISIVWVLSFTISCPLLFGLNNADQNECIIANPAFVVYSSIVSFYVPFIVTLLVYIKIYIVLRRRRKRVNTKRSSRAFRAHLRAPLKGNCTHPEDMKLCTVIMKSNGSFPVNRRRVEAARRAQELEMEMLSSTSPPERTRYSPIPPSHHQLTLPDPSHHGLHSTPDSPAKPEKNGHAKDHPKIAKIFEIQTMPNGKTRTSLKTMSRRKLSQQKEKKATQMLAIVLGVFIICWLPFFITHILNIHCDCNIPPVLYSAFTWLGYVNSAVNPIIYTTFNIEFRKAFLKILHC
In short: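 HEK293 cells stably expressing human DRD2, pre-treated with PDE inhibitor Ro20-1724 (0.1 mM final) and compound 10 min at room temperature, then stimulated with NKH477 (200nM […]) for 30 min. cAMP read by HTRF (665/620 nm).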

[20] = target: D(2) dopamine receptor (Homo sapiens) (UniProt P14416); test: Dopamine D2 receptor (DRD2) small molecule antagonists, cell-based qHTS assay (AID 1963595; active means well fitted inhibition curve with a large enough effect in the signal ratio in the repeat runs, with a control signal flat; the % refers to the signal ratio); details: HEK293-DRD2 cAMP HTRF antagonist mode; series mostly up to 92.4 µM
In short: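 Stable D2 receptor HEK293 line, 24 h after seeding. Compound preincubated 10 min, then quinpirole (12 nM) with forskolin analogue NKH477 (200 nM), 30 min, room temperature. Detection by time-resolved FRET of cAMP.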
On the % scale 0 is the no-effect control and ±100 the full control effect.

CC1CCC(=O)O1 (centres undefined)
inactive: Potency [1] | Potency [2] | Potency [3] | Potency [4] | Potency [5] | Potency [6] | Potency [7] | Potency [8] | Potency [9] | Potency [10] | Potency [11] | Potency [12] | Potency [13] | Potency [14] | Potency [15] | Potency [16] | Potency [17] | Potency [18] | Potency [19] | Potency [20]

C=CCCC#N
inactive: Potency [1] | Potency [2] | Potency [3] | Potency [4] | Potency [5] | Potency [6] | Potency [7] | Potency [8] | Potency [9] | Potency [10] | Potency [11] | Potency [12] | Potency [13] | Potency [14] | Potency [15] | Potency [16] | Potency [17] | Potency [18] | Potency [19] | Potency [20]

CCN(CC)CCO
inactive: Potency [1] | Potency [2] | Potency [3] | Potency [4] | Potency [5] | Potency [6] | Potency [7] | Potency [8] | Potency [9] | Potency [10] | Potency [11] | Potency [12] | Potency [13] | Potency [14] | Potency [15] | Potency [16] | Potency [17] | Potency [18] | Potency [19] | Potency [20]

Brc1c(Br)c(Br)c(Br)c(Br)c1Br
inactive: activity change, negative = cytotoxicity [1] 1.17% [at 8.39 µM] | activity, positive = activation [2] 1.37% [at 8.39 µM] | activity change [3] 0.959% [at 5.22 µM, stronger effect = higher value] | activation [4] -5.73% [at 6.97 µM] | activation [5] 0.0498% [at 5.23 µM] | activation [6] 1.36% [at 5.99 µM] | activation [7] -3.05% [at 5.99 µM] | activity change, negative = cytotoxicity [8] -1.65% [at 5.99 µM] | activity change, negative = cytotoxicity [9] 2.93% [at 5.99 µM] | activity change, negative = cytotoxicity [10] -11.2% [at 5.99 µM] | activation [11] 2.53% [at 5.99 µM] | activity, negative = inhibition [12] -11.3% [at 5.62 µM] | activation [13] -1.65% [at 7.02 µM] | activity, negative = inhibition [14] 23.8% [at 5.58 µM] | activation [15] -0.148% [at 6.97 µM] | activation [16] -0.136% [at 8.39 µM] | activity change, negative = inhibition [17] -5.46% [at 8.39 µM] | activity change, negative = inhibition [18] -9.58% [at 8.39 µM] | activation [19] -0.47% [at 8.39 µM] | activity change, negative = inhibition [20] -0.734% [at 8.38 µM]

CN1CCC(N(Cc2ccccc2)c2ccccc2)CC1
active: Potency [12] 2590 nM | Potency [14] 365 nM
inactive: Potency [1] | Potency [2] | Potency [3] | Potency [4] | Potency [5] | Potency [6] | Potency [7] | Potency [8] | Potency [9] | Potency [10] | Potency [11] | Potency [13] | Potency [15] | Potency [16] | Potency [17] | Potency [18] | Potency [19] | Potency [20]

C=C(C)C(=O)OCC1CO1 (centres undefined)
inactive: Potency [1] | Potency [2] | Potency [3] | Potency [4] | Potency [5] | Potency [6] | Potency [7] | Potency [8] | Potency [9] | Potency [10] | Potency [11] | Potency [12] | Potency [13] | Potency [14] | Potency [15] | Potency [16] | Potency [17] | Potency [18] | Potency [19] | Potency [20]

N#Cc1ccccc1Cl
inactive: Potency [1] | Potency [2] | Potency [3] | Potency [4] | Potency [5] | Potency [6] | Potency [7] | Potency [8] | Potency [9] | Potency [10] | Potency [11] | Potency [12] | Potency [13] | Potency [14] | Potency [15] | Potency [16] | Potency [17] | Potency [18] | Potency [19] | Potency [20]

CCOc1nc(F)cc2nc(S(=O)(=O)Nc3c(Cl)cccc3Cl)nn12
inactive: Potency [1] | Potency [2] | Potency [3] | Potency [4] | Potency [5] | Potency [6] | Potency [7] | Potency [8] | Potency [9] | Potency [10] | Potency [11] | Potency [12] | Potency [13] | Potency [14] | Potency [15] | Potency [16] | Potency [17] | Potency [18] | Potency [19]
